# Compound activity (PubChem BioAssay)
# Only some compounds are listed: those with a hit (about 19% of all), similar ones and a draw of the others.
# HT1080-NT tox = kills 2HG-producing HT-1080-NT fibrosarcoma cells; AID 686970; Potency, µM (doses to about 46.1 µM), inactives show at the top dose activity, negative = less viability, usual class: cytotoxic; HT-1080-NT fibrosarcoma viability, CellTiter-Glo ATP luminescence, 48 h; 360,000 tested, 1.6% active;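 further: NT is the 2HG producing partner of a matched IDH1 knockdown line; potency means the concentration at half of the fitted maximal effect; 0% = DMSO-treated cells and -100% = media-only wells without cells; nearly all actives have a fitted effect of over 55% in size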
#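 Compounds were tested in concentration-response format on HT-1080-NT cells for 48 hours at 37 degrees C. Cell viability came from CellTiter-Glo luminescence; curves were classified by r2, response magnitude and activity.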
# DT40 TDP1 CPT = DT40-hTDP1 cell growth loss with CPT. chicken DT40 Tdp1-/-;hTDP1 cells + 20 nM CPT, ATP luminescence, 48 h. Potency, µM (series often up to 46.2 µM), inactives show at the top dose activity change, negative = growth inhibition, usual class: inhibitors. 420,000 tested, 12% active; further: potency means the concentration at half of the fitted maximal effect; nearly all actives have a fitted effect of over 55% in size
#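 Cell growth measured by CellTiter-Glo luminescence after a minimum 48 h, 37 C compound exposure with 20 nM CPT in Tdp1-knockout DT40 cells stably expressing hTDP1, seeded 400/well; qHTS titration format.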
# ELG1 DNA repair = ELG1-dependent DNA repair inhibition; HEK293T ELG1-luciferase reporter, luminescence, 16 h; DNA damage induced by 5-fluorouridine; 330,000 tested, 2.3% active; Potency, µM (titrated, usually from 46.1 µM), for the others: at the highest dose activity change, negative = inhibition, actives largely listed as inhibitors; AID 504467; further: potency means the concentration at half of the fitted maximal effect; nearly all actives have a fitted effect of over 55% in size
#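 Overnight (16 hr) co-exposure of 2,000 cells/well to 5-fluorouridine and compound at 37 °C preceded detection. Luciferase was quantified via ONE-Glo luminescence; loss of signal denotes inhibition.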
# HT1080 IDH1KD tx = toxicity to HT-1080 IDH1 knockdown cells (counter line) | HT-1080 IDH1 knockdown viability, ATP luminescence, 48 h | Potency, µM (titrated, usually from 46.1 µM), for the others: at the top dose activity, negative = toxicity, actives largely listed as cytotoxic | 360,000 tested, 2% active;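 further: potency means the concentration at half of the fitted maximal effect; 0% = DMSO wells and -100% = cell-free medium wells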
#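 Using the IDH1-knockdown HT-1080 line run in the same batch and compound series as the NT line, viability after 48 h at 37 °C was determined by CellTiter-Glo luminescence and expressed as % activity.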
# IL-1B inflam inh = inflammasome signaling inhibition, IL-1 beta readout | 360,000 tested, 4.7% active | THP-1 LPS/ATP IL-1B secretion, AlphaLISA, 16 h; stronger effect = lower value | AID 743279 | activity change, % at 57.5 µM; in the data active means activity change below about -50%; inconclusive means mostly about -30% to -49%
#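 THP-1 cells pretreated 1 hr with compounds (up to 57.5 uM final), then stimulated with LPS (250 ng/mL final) plus ATP (1.25 mM final); secreted IL-1B measured by AlphaLISA after 16 hr, decreased signal indicating inhibition.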
# TDP1 cell noCPT = qHTS for Inhibitors of human tyrosyl-DNA phosphodiesterase 1 (TDP1): qHTS in cells in absence of CPT. DT40 Tdp1-/- hTDP1 cells, no CPT, ATP luminescence, 48 h. Potency, µM (series often up to 46.2 µM), without a hit: at the top dose activity change, negative = growth inhibition, hits mostly inhibitors. 420,000 tested, 15% active; further: potency means the concentration at half of the fitted maximal effect; nearly all actives have a fitted effect of over 55% in size
#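 Luminescent ATP content (CellTiter-Glo) served as the growth readout. Knockout chicken DT40 cells expressing human TDP1 were exposed to compounds without camptothecin for a minimum 48 hr at 37 °C.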
# Active calls of the source: *; ? = inconclusive; / = no result shown; ! = not active in a repeat; [ ] = another dose, or the depositor's remark. Unless noted, the call rests on the fitted dose curve; in most records, active means well fitted curve in the direction sought with a large enough effect; inconclusive means small, poorly fitted or top-dose-only effect, or another doubt; inactive means no such curve, though single readings can be large; an effect the other way counts as inactive or inconclusive. Unless noted, on the % scale 0 is the no-effect control and ±100 the full control effect.
SMILES,HT1080-NT tox,DT40 TDP1 CPT,ELG1 DNA repair,HT1080 IDH1KD tx,IL-1B inflam inh,TDP1 cell noCPT
CCn1nnnc1NCc1ccc(SC)cc1,0%,-3%,13%,7%,-77*,9%
Cc1ccccc1-c1nn2c(=O)cc(CN3CCN(S(=O)(=O)c4ccc(Cl)cc4)CC3)nc2s1,/,-29%,/,/,/,?
CCOC(=O)Cc1[nH]nc2c1C(c1cccc(OC)c1OC)C(C#N)=C(N)O2 (centres undefined),1%,-16%,0%,4%,-9,-7%
O=S(=O)(c1ccc(SCc2ccc(Cl)cc2)nc1)N1CCCC1,-16%,?,-18%,1%,-3,15µM*
Cc1nn(C)c(C)c1CN(C(=O)C1CCC(=O)N(C2CCCCCC2)C1)C(C)C (centres undefined),23%,4%,?,10%,19,12%
CCCCN(CC)CCNC(=O)c1cc2c(=O)[nH]c3ccccc3c2n1C,0%,15µM*!,0%,-1%,-13,16µM*!
CC(C(=O)Nc1nc(-c2ccc(F)cc2)cs1)N1C(=O)C2CC=CCC2C1=O (centres undefined),10%,?,?,21%,-81*,-18%
CCCNc1nc(Nc2ccc(C)cc2)nc(N2CCCC2)n1,-17%,23µM*,?,-6%,-23,21µM*
CCOc1ccc(NC(=O)Nc2cccn(Cc3ccccc3)c2=O)cc1,?,?,?,?,-74*,15µM*
O=C(NCCO)C(=O)Nc1cc2c3c(c1)CCC(=O)N3CCC2,13%,14%,?,0%,-3,-11%
CCOCCCN1C(=O)CN(C2CCCCCC2)C(=O)C1c1ccc(OCC)c(OC)c1 (centres undefined),/,-24%,/,/,/,-29%
CCNc1nc(Oc2ccc(C(=O)OC)cc2)nc(N(C)C)n1,1%,?,-18%,4%,11,?
O=C(O)CCCN1C(=O)/C(=C/C=C/c2ccco2)SC1=S,-17%,-22%,0%,1%,?,?
COc1ccc(NC(=O)C2Cc3ccccc3N2C(=O)c2ccccc2)c(OC)c1 (centres undefined),/,-26%,/,/,/,-23%
COc1ccc(NC(=O)Cn2c(=O)n(CC(=O)NCCc3ccccc3)c(=O)c3ccccc32)cc1,/,-17%,/,/,/,-19%
C=CCn1c(SCC(=O)c2[nH]c(C)c(C(=O)OCC)c2C)nc2scc(-c3ccccc3)c2c1=O,-7%,12µM*,-24%,2%,12,16µM*
O=C(CN1CCCC1)Nc1ccc2c(c1)CCC2,-2%,0%,?,-5%,2,-1%
Nc1nc(=O)n(C2OC(CO)C(O)C2O)cc1Cl (centres undefined),/,?,/,/,/,5.2µM*
O=c1[nH]cnc2c1ncn2[C@@H]1O[C@H](CO)[C@@H](O)[C@H]1O,?,-9%,30%,20%,3,17%
c1ccc(-c2cccc(-c3ccccn3)n2)nc1,?,2.1µM*,?,0.28µM*,47,3.7µM*
CCOC(=O)c1cc(C#N)c(SC(C)C(=O)NC2CCCCC2)nc1C (centres undefined),8%,-24%,12%,0%,13,-29%
CCN(C[C@H]1N[C@@](CC)(C(=O)OC)[C@H]2C(=O)N(Cc3ccccc3)C(=O)[C@@H]12)C(=O)c1ccccc1,10%,?,21µM*,23%,8,?
Cc1cc(C)cc(NC(=O)CSc2oc(-c3ccccc3)nc2S(=O)(=O)c2ccccc2)c1,/,18µM*,/,/,/,23µM*
OCC[C@@H]1C[C@H](O)[C@@H](O)[C@@]2(OCCc3cc(Cl)ccc32)O1,12%,-12%,/,12%,20,3%
Cc1cnc(SCc2ccccn2)nc1C1CCCN(C(=O)c2ccc3[nH]c(C)c(C)c3c2)C1 (centres undefined),/,-1%[9.04 µM],/,/,/,?
SMILES,HT1080-NT tox,DT40 TDP1 CPT,ELG1 DNA repair,HT1080 IDH1KD tx,IL-1B inflam inh,TDP1 cell noCPT
COc1ccc([N+](=O)[O-])cc1NS(=O)(=O)c1cc(C(=O)N2CCN(C)CC2)ccc1OC,6%,6%,15%,5%,15,17%
CCOc1ccc2nc(Cl)c(C3CC(c4ccco4)=NN3S(C)(=O)=O)cc2c1 (centres undefined),-10%,9%,?,-5%,18,-28%
Cc1ccc(OCc2ccc(C(=O)Nc3c(C)nn(Cc4c(F)c(F)c(F)c(F)c4F)c3C)o2)c([N+](=O)[O-])c1,?,13µM*,?,?,?,18µM*
Oc1ccc(Nc2ncnc3c2oc2ccccc23)cc1,-17%,?,?,-21%,-17,15µM*
Cc1cc2cc(C=O)c(Cl)nc2cc1C,?,?,16%,13%,-11,18µM*
Cc1ncoc1C(=O)N1CCOc2ccc(CN3CCN(c4ccccn4)CC3)cc2C1,/,-7%[9.04 µM],/,/,/,?
COc1cccc(CN2CCN(C(=O)c3ccc(-c4ccccc4)cc3)CC2)c1,-6%,?,?,-19%,0,?
